Several values for one entry are separate records, joined by “and”; a condition that tells them apart may be missing. Identical values can stand only once. Inconclusive results are not listed. Some compounds were tested as several samples or in several runs, with calls that do not always agree. Activity calls are given as the source filed them. Unless noted, the call rests on the fitted dose curve; in most records, active means well fitted curve in the direction sought with a large enough effect in the repeat runs; inconclusive means weak or mixed curves; inactive means no such curve, though single readings can be large; an effect the other way counts as inactive or inconclusive.

The nature of assay [1]: qHTS assay to identify small molecule antagonists of the thyroid receptor (TR) signaling pathway - cell viability counter screen (AID 743064). Further: nearly all actives have a fitted effect of over 50% in size. Further: potency means the concentration at half of the fitted maximal effect. An outline of the steps: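 In rat pituitary GH3.TRE-Luc reporter cells co-exposed to compound and 1 nM T3 for 23.5 h, cytotoxicity was assessed with CellTiter-Fluor in the same wells, read by fluorescence.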
(Quantitative high-throughput screening tests each substance at several concentrations.)

Assay [2] can be described thus: qHTS assay to identify small molecule antagonists of the thyroid receptor (TR) signaling pathway (AID 743065). Further: nearly all actives have a fitted effect of over 55% in size. Further: potency means the concentration at half of the fitted maximal effect. An outline of the steps:
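GH3.TRE-Luc rat pituitary cells carrying two TR response elements driving luciferase were plated for 4 h, given compound plus 1 nM T3 (final), and incubated 23.5 h at 37 C. ONE-Glo luminescence measured reporter inhibition; CellTiter-Fluor fluorescence tracked cytotoxicity.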

The test system of assay [3] is thyroid hormone receptor (rat, GH3 cells). Put plainly: qHTS assay to identify small molecule agonists of the thyroid receptor (TR) signaling pathway (AID 743066; calls by dose curve).
For assay [4], the target named is Estrogen receptor (Homo sapiens) (UniProt P03372). Put plainly: qHTS assay to identify small molecule antagonists of the estrogen receptor alpha (ER-alpha) signaling pathway (AID 743069; active means well fitted curve in the direction sought with a large enough effect in the signal ratio in the repeat runs, not every such curve was filed as active; the % refers to the signal ratio). An outline of the steps:
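HEK293 cells stably carrying an ER-alpha-UAS-bla beta-lactamase reporter were pre-cultured overnight in 2% charcoal-stripped FBS medium. Test compounds in DMSO were added together with 17beta-estradiol for 18 hr at 37C. Read-out was fluorescence after 2 hr with LiveBLAzer B/G FRET substrate at room temperature.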

Assay [5] can be described thus: qHTS assay to identify small molecule antagonists of the estrogen receptor alpha (ER-alpha) signaling pathway - cell viability counter screen (AID 743074; calls by dose curve; further: nearly all actives have a fitted effect of over 45% in size).
Assay [6] has as its target Estrogen receptor (Homo sapiens) (UniProt P03372). Put plainly: qHTS assay to identify small molecule agonists of the estrogen receptor alpha (ER-alpha) signaling pathway (AID 743075; calls by dose curve).
The target is the same in assay [7]. Put plainly: qHTS assay to identify small molecule agonists of the estrogen receptor alpha (ER-alpha) signaling pathway using the BG1 cell line (AID 743079). Further: nearly all actives have a fitted effect of over 20% in size.
The nature of assay [8]: qHTS assay to identify small molecule antagonists of the estrogen receptor alpha (ER-alpha) signaling pathway using the BG1 cell line (AID 743080; calls by dose curve;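 further: BG1 cells stimulated with 17beta-estradiol alongside compound; series mostly up to about 70 µM; nearly all actives have a fitted effect of over 25% in size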). Put shortly:
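BG1-Luc-4E2 cells (endogenous full-length ER-alpha, 4xERE luciferase) hormone-starved 5 days in charcoal-stripped FBS, plated 4,000/well for 24 h, then compound plus 17beta-estradiol for 21.5 h at 37 C; ONE-Glo luminescence read.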

Assay [9] is described as follows: qHTS assay to identify small molecule antagonists of the estrogen receptor alpha (ER-alpha) signaling pathway using the BG1 cell line - cell viability counter screen (AID 743081).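 Further: compound given together with 17beta-estradiol as the ER stimulus; series mostly up to about 70 µM; nearly all actives have a fitted effect of over 45% in size.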
Assay [10] concerns the target Aromatase (Homo sapiens) (UniProt P11511). Briefly: qHTS assay to identify aromatase inhibitors (AID 743083). Further: nearly all actives have a fitted effect of over 55% in size. Further: potency means the concentration at half of the fitted maximal effect.
A short description of assay [11]: qHTS assay to identify aromatase inhibitors - cell viability counter screen (AID 743084).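 Further: cells stimulated with testosterone during compound exposure; nearly all actives have a fitted effect of over 55% in size.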 Further: potency means the concentration at half of the fitted maximal effect.
Assay [12] has as its target Aryl hydrocarbon receptor (Homo sapiens) (UniProt P35869). Put plainly: qHTS assay to identify small molecule that activate the aryl hydrocarbon receptor (AhR) signaling pathway (AID 743085).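 Further: HG2L7.5c1 human HepG2 liver cells with stably integrated DRE-driven firefly reporter; series mostly up to about 70 µM; nearly all actives have a fitted effect of over 15% in size.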 Put shortly: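 AhR agonist activity is inferred from enhanced light output of a DRE-controlled firefly luciferase reporter in HepG2 cells, measured with ONE-Glo following 24 h treatment at 37C.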

Assay [13] can be described thus: qHTS assay to identify small molecule that activate the aryl hydrocarbon receptor (AhR) signaling pathway - cell viability counter screen (AID 743086).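 Further: HepG2 liver cells carrying the AhR DRE luciferase reporter; series mostly up to about 70 µM; nearly all actives have a fitted effect of over 45% in size.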 An outline of the steps:
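HepG2-AhR-luc (HG2L7.5c1) cells, 4000/well, were preincubated 5 h at 37C, exposed to compound in qHTS format for 24 hr at 37C, then given CellTiter-Fluor for 30 min; viability was read as fluorescence in the reporter wells.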

The nature of assay [14]: qHTS assay for small molecule agonists of the antioxidant response element (ARE) signaling pathway (AID 743202; active means well fitted activation curve with a large enough effect in the signal ratio in the repeat runs, not every such curve was filed as active; the % refers to the signal ratio). Put shortly: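 Read-out: LiveBLAzer B/G FRET substrate fluorescence after 2 h at room temperature, following 16 h compound treatment at 37 C of HepG2 cells carrying an ARE-driven beta-lactamase reporter.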
Assay [15] can be described thus: qHTS assay for small molecule agonists of the antioxidant response element (ARE) signaling pathway - cell viability counter screen (AID 743203; calls by dose curve; further: nearly all actives have a fitted effect of over 55% in size). An outline of the steps: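 Following 16 hrs of compound treatment at 37C, HepG2 cells with an ARE-controlled beta-lactamase gene were lysed with CellTiter-Glo. Luminescence was read after 30 min at room temperature.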
Assay [16] can be described thus: qHTS assay for small molecule activators of the heat shock response signaling pathway - cell viability counter screen (AID 743209). Further: nearly all actives have a fitted effect of over 50% in size. Put shortly:
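Readout: CellTiter-Glo luminescence, 30 min at room temperature. System: HSE-bla HeLa cells, 1500/well, plated overnight. Treatment: compounds in DMSO, 5 h at 37 C.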

Assay [17] is described as follows: qHTS assay for small molecule activators of the heat shock response signaling pathway (AID 743210; active means well fitted activation curve with a large enough effect in the signal ratio in the repeat runs, with a control signal flat, not every such curve was filed as active; the % refers to the signal ratio; further: series mostly up to about 63 µM). Put shortly:
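HSE-bla HeLa cells (beta-lactamase reporter under heat shock response elements) were exposed to compounds for 5 h at 37 C, then loaded with LiveBLAzer B/G FRET substrate for 2.5 h at room temperature before fluorescence reading.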

Assay [18] addresses Peroxisome proliferator-activated receptor gamma (Homo sapiens) (UniProt P37231). Put plainly: qHTS assay to identify small molecule agonists of the peroxisome proliferator-activated receptor gamma (PPARg) signaling pathway (AID 743094; active means well fitted activation curve with a large enough effect in the signal ratio in the repeat runs, not every such curve was filed as active; the % refers to the signal ratio). An outline of the steps:
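Compounds dissolved in DMSO were added to PPARg UAS-bla HEK293H cells for 17 h at 37C, and reporter expression was quantified by fluorescence intensity after 1 h with LiveBLAzer B/G FRET substrate.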

Assay [19] in a line: qHTS assay to identify small molecule antagonists of the peroxisome proliferator-activated receptor gamma (PPARg) signaling pathway - cell viability counter screen (AID 743194). Further: nearly all actives have a fitted effect of over 55% in size. An outline of the steps: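 PPARg-UAS-bla HEK293H cells were plated, rested 5 h at 37 C, then treated with compounds plus rosiglitazone (50 nM final) for 17 h at 37 C; viability was then read by CellTiter-Glo luminescence after 30 min at room temperature.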
On the % scale 0 is the no-effect control and ±100 the full control effect.

Aryl hydrocarbon receptor (Homo sapiens), sequence (P35869 whole entry, looked up): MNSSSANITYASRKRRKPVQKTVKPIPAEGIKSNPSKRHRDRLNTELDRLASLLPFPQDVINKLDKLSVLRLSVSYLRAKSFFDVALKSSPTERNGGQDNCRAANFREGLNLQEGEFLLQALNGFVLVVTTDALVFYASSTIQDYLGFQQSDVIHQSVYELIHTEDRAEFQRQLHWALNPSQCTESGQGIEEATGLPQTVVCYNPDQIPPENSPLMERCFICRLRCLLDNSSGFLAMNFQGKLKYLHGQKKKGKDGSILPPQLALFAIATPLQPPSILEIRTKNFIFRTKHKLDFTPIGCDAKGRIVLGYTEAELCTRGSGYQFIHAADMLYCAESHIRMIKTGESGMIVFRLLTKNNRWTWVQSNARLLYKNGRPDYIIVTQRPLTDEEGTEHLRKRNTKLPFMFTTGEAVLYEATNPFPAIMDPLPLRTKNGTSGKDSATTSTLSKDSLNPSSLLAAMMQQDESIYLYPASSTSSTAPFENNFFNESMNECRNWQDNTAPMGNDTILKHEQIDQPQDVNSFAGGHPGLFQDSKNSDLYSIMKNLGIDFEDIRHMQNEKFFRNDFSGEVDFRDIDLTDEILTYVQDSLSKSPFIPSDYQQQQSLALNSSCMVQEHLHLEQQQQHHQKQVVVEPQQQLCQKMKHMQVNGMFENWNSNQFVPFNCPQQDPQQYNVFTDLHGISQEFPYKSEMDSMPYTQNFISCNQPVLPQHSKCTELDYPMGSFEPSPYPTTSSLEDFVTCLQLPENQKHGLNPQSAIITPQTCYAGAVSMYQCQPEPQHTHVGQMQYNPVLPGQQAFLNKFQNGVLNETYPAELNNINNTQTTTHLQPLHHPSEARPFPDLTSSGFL
Estrogen receptor (Homo sapiens), sequence (P03372 whole entry, looked up): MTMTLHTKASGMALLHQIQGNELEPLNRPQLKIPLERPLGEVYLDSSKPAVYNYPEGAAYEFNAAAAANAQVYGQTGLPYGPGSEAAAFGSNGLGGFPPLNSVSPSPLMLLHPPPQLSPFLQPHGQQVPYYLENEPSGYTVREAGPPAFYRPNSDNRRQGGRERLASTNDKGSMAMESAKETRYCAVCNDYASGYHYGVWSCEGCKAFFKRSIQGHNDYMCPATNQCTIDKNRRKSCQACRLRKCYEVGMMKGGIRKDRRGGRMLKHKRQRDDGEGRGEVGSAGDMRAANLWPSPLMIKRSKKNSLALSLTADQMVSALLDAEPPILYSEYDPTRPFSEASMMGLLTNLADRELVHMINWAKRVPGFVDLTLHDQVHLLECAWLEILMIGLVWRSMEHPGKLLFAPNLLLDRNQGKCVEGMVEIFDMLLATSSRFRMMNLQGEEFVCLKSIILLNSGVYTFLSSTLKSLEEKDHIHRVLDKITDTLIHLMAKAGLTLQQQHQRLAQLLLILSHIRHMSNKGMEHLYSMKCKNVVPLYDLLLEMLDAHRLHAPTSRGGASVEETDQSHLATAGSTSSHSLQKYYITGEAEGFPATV
Aromatase (Homo sapiens), sequence (P11511 whole entry, looked up): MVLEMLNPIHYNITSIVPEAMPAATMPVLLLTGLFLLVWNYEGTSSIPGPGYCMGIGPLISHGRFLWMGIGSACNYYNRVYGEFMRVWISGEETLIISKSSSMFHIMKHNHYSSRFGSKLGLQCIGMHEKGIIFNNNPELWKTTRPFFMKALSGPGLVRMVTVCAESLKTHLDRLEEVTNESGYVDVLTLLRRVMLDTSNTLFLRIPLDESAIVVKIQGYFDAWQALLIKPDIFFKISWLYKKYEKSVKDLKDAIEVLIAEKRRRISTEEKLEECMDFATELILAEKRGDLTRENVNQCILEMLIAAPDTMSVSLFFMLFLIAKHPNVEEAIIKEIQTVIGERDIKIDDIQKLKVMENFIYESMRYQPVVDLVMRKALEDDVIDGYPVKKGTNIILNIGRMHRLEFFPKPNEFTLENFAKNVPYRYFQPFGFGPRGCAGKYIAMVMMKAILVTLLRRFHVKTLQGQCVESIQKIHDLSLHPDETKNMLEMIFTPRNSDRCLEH
Peroxisome proliferator-activated receptor gamma (Homo sapiens), sequence (P37231 whole entry, looked up): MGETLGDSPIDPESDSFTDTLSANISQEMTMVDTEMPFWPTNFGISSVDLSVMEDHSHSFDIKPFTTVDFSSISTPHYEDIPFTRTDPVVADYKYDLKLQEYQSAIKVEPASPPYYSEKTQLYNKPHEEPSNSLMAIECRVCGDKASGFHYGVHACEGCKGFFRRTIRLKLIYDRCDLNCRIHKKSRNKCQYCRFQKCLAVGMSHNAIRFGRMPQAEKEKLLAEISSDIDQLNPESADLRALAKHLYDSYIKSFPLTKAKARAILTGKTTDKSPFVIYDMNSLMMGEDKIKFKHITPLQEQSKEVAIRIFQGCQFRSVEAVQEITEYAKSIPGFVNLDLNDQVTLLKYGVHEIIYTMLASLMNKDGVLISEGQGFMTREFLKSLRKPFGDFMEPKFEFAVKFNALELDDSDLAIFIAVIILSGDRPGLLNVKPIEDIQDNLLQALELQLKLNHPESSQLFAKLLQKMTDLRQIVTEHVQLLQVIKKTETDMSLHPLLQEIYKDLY

`Nc1ccc(S(=O)(=O)Nc2ccnn2-c2ccccc2)cc1`: the Potency result in [1], in [2], in [6], in assay [7], in assay [9] and in assay [10] was “inactive” in each case. Further, the Potency entry in assay [11], in assay [12], in assay [13], in [14] and in [15] was “inactive” throughout. Moreover, the molecule was classed as inactive in [3], in [4], in assay [5], in assay [8], in [16] and in [17].

In the case of `CCCCC/C=C\CCC=O`, the Potency result in assay [1], in assay [2], in assay [6], in [7], in assay [9] and in assay [10] was “inactive” each time. Further, the Potency entry in [11], in assay [12], in assay [13] and in assay [15] was “inactive” throughout. In addition, the call in [3], in [4], in [5], in assay [8], in [18] and in [19] was inactive. In addition, the call in assay [16] and in [17] was inactive.

Turning to `COCCCOCCCOC`, the Potency result in assay [1], in assay [2], in [6], in assay [7], in assay [9] and in assay [10] was “inactive” throughout. Also, the Potency result in assay [11], in [12], in assay [13] and in [15] was “inactive” in each case. Further, the outcome in assay [3], in assay [4], in assay [5], in assay [8], in [18] and in assay [16] was inactive. Further, the result in assay [17] was inactive.

As to `CCN1CCC[C@H]1CNC(=O)c1c(O)c(Cl)cc(Cl)c1OC`, the Potency result in assay [1], in [2], in assay [6], in [7], in [9] and in [10] was “inactive” throughout. Further, the Potency result in [11], in [12], in assay [13], in assay [14] and in assay [15] was “inactive” in each case. For the same molecule, the molecule was called inactive in [3], in assay [4], in assay [5], in assay [8], in assay [19] and in assay [16]. The result in [17] was inactive.

As for `COC(=O)C1=C(C)NC(C)=C(C(=O)OC)C1c1ccccc1[N+](=O)[O-]`, the Potency in assay [1] was 48.6 µM (active); in assay [2], 30.7 µM (active); in assay [10], 68.7 µM (active); in assay [11], “inactive and 54.5 µM (active)”. The call in assay [3], in assay [4], in [5], in assay [8], in assay [19] and in [16] was inactive. Moreover, the molecule was classed as inactive in assay [17]. Moreover, the Potency entry in assay [6], in assay [7], in assay [9], in assay [13], in assay [14] and in assay [15] was “inactive” in each case.

Turning to `COc1ccccc1OCC(O)CN1CCN(CC(=O)Nc2c(C)cccc2C)CC1` (stereo not drawn), the Potency entry in [1], in [2], in assay [6], in assay [7], in [9] and in [10] was “inactive” each time. Besides, the Potency entry in assay [11], in [12], in [13], in assay [14] and in assay [15] was “inactive” in each case. The molecule was classed as inactive in assay [3], in assay [4], in assay [5], in assay [8], in assay [18] and in [19]. Besides, the result in assay [16] and in assay [17] was inactive.

On to `NCCCNCCSP(=O)(O)O`, for which the Potency entry in assay [1], in assay [2], in [6], in [7], in assay [9] and in assay [10] was “inactive” in each case. Further, the Potency entry in assay [11], in assay [12] and in assay [13] was “inactive” in each case. Also, the molecule was classed as inactive in assay [3], in assay [4], in [5], in assay [8] and in assay [18]. The values for the activity change, negative = cytotoxicity in assay [19] and in assay [16] were -6.69% [at 13.2 µM] (inactive) and 4.97% [at 13.2 µM] (inactive), respectively. Also, the activation in [14] was -5.66% [at 8.36 µM] (inactive); in assay [17], -0.51% [at 13.2 µM] (inactive). In addition, the viability change, negative = cytotoxic in assay [15] is 1.31% [at 8.36 µM] (inactive).

Turning to `O=[N+]([O-])c1ccc(F)cc1F`, the Potency entry in [1], in [2], in assay [6], in assay [7], in [9] and in assay [10] was “inactive” each time. Moreover, the Potency result in [11], in assay [12], in [13] and in assay [15] was “inactive” in each case. Further, the call in assay [3], in [4], in assay [5], in assay [8], in assay [18] and in assay [19] was inactive. Also, the molecule was called inactive in assay [16] and in [17].

For the origin of these results see PubChem BioAssay (Tox21).
